According to PubChem BioAssay AID2125 (NMMLSC, 2009):
A number with no mark means an inactive call.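 The calls were made as follows: active = combined score above 50, rising as EC50 falls below 10 µM and growth at top dose drops; inactive = the rest.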 Peptide text beside a SMILES is read from it. * marks the point of attachment. Cbz = O=C(OCc1ccccc1)*

Test system: YE4008
Assay: growth inhibition of S. cerevisiae strain panel, profiling panel, 26S proteasome disassembly project, secondary panel, OD600 (AID 2125)
Conditions: growth OD600, 6-8 h, at 100 µM, hits give low values

SMILES	percent response (growth) [%]
CC(C)C[C@@H](C=O)NC(=O)[C@H](CC(C)C)NC(=O)[C@H](CC(C)C)NC(=O)OCc1ccccc1 (Cbz-Leu-Leu-Leu-aldehyde)	88.2
CC(=O)N1C(=O)C(=C2C=C(C)OC(C)=C2)c2ccccc21	56.6
